The campaign covered roughly 340,000 compounds. About 5,100 (1.5%) were called active. The sample holds actives, similar compounds and a random draw of the others, so the mix is not that of the screen. A number with no mark means an inactive call.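 The calls were made as follows: active = mean Tm shift, scaled 0 neutral to 100 positive control, at about 1.3% or above, every replicate too (limit read from the data); inconclusive = no clear call, values can overlap the other calls; inactive = the rest.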
Each molecule was assayed against Fibroblast growth factor 22 (Homo sapiens) (UniProt Q9HCT0) (assay: FGF22 ligand-induced thermal stabilization – biophysical, thermal shift, single point, FGF22 synaptogenesis inhibitor project, primary screen (AID 651658)). Settings: recombinant FGF22 thermal shift, SYPRO orange fluorescence; at 9.99 µM; active compounds read high; percent of sucrose octasulfate shift, DMSO zero.
Sequence of Fibroblast growth factor 22 (Homo sapiens) (Q9HCT0 whole entry, looked up): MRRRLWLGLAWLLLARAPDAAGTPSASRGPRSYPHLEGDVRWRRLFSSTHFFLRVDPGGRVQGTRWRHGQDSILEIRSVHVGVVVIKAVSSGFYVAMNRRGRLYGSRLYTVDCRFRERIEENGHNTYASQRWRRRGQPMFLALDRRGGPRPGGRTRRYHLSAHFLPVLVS
Work on CCNS(=O)(=O)c1ccc(CCC(=O)N2CCN(c3ccc(OC)cc3)CC2)cc1 yielded an activity (Tm shift, normalised) of 0.369%.
In the case of CCN1CCN(C(=O)CCN2C(=O)c3ccccc3C2=O)CC1, the activity (Tm shift, normalised) is reported as 44.1% (active).
CNC(=O)C[C@H]1C(=O)N(Cc2ccccc2)C[C@@H]1CSC gave an activity (Tm shift, normalised) of 0.23%.
With O=C(NCC[C@@H]1CC[C@@H](NC(=O)c2ccccc2F)[C@H](CO)O1)c1ccc2c(c1)OCO2 the activity (Tm shift, normalised) was -0.277%.
O=C(C[C@@H]1CC[C@@H]2[C@H](COC[C@H](O)CN2S(=O)(=O)c2ccccc2F)O1)NCc1ccccc1F was tested, and the activity (Tm shift, normalised) was -0.237%.
C[C@H](CO)N1C[C@H](C)[C@@H](CN(C)C(=O)C2CCOCC2)Oc2cc(-c3ccc(C(=O)N(C)C)cc3)ccc2S1(=O)=O showed an activity (Tm shift, normalised) of -0.068%.
Work on C[C@H](CO)N1C[C@H](C)[C@H](CN(C)S(=O)(=O)c2ccccc2C#N)OCc2cn(nn2)CCCC1=O yielded an activity (Tm shift, normalised) of -0.183%.
With COCC(=O)N1CC2(CN(C(=O)c3cccnc3)C2)c2c([nH]c3cc(OC)ccc23)[C@H]1CO the activity (Tm shift, normalised) was -0.173%.
COc1ccccc1N(CC(=O)Nc1ccccc1C(=O)N1CCCC1)S(C)(=O)=O showed an activity (Tm shift, normalised) of 41.8%.
Molecule COc1ccc(NC(=O)CCNS(=O)(=O)c2ccc3c(c2)c(=O)n(C)c(=O)n3C)cc1OC has an activity (Tm shift, normalised) of -0.132%.
In the case of Cc1nonc1C1CCCN1Cc1nc(-c2ccc(F)cc2F)oc1C (stereo unspecified), the activity (Tm shift, normalised) is reported as 43.2% (active).
With CCc1ccccc1NC(=O)CN(C)S(=O)(=O)c1ccc2c(c1)c(=O)n(C)c(=O)n2C the activity (Tm shift, normalised) was -0.036%.
O=C(N[C@H]1CC[C@@H](CCNS(=O)(=O)c2cccc(Cl)c2)O[C@@H]1CO)c1ccccc1 gave an activity (Tm shift, normalised) of -0.047%.
COc1cccc(C(=O)NNS(=O)(=O)c2ccc(F)cc2)c1 was tested, and the activity (Tm shift, normalised) was 0.083%.
CCCC(=O)Nc1ccc2c(c1)C(=O)N(C)C[C@H](OC)[C@H](C)CN(C(=O)c1ccccn1)[C@H](C)CO2 gave an activity (Tm shift, normalised) of -0.212%.
In the case of COc1ccc(S(=O)(=O)N2CCCCN3[C@H](CO)[C@H](c4ccc(C5=CCCCC5)cc4)[C@@H]3C2)cc1, the activity (Tm shift, normalised) is reported as -0.535%.
In the case of Oc1ccc(-c2nncn2-c2ccccc2)cc1, the activity (Tm shift, normalised) is reported as 43.1% (active).
In the case of COC(=O)[C@@H]1[C@@H](CO)[C@@H]2Cn3c(ccc(-c4ccc(OC)cc4)c3=O)[C@@H]2N1S(C)(=O)=O, the activity (Tm shift, normalised) is reported as -0.206%.
In the case of CCCNC(=O)N1[C@H](C#N)[C@@H](c2ccccc2)[C@H]1CO, the activity (Tm shift, normalised) is reported as 0.065%.
In the case of O=C(CSc1nnc(-c2ccncc2)o1)Nc1cccc(Cl)c1, the activity (Tm shift, normalised) is reported as 0.107%.
For COc1cccc(NCCC(=O)c2cccc([N+](=O)[O-])c2)c1, the activity (Tm shift, normalised) was 43.4% (active).
Work on O=C(Cn1cnc2ccccc21)Nc1ccccc1-c1ccccc1 yielded an activity (Tm shift, normalised) of 0.098%.
Work on O=C(c1cnccn1)N1CC(=O)N2[C@H](C1)[C@H](c1ccc(/C=C/c3ccccc3)cc1)[C@@H]2CO yielded an activity (Tm shift, normalised) of -0.069%.
Work on CNC(=O)C[C@H]1CC[C@H]2[C@H](COc3ccc(NC(=O)c4cc(C)on4)cc3C(=O)N2C)O1 yielded an activity (Tm shift, normalised) of -0.057%.
For CC(=O)N1c2ccc(S(=O)(=O)N3CCC(C(=O)NCc4ccc(F)cc4)CC3)cc2CC1C (stereo unspecified), the activity (Tm shift, normalised) was 1.48% (active).
With CC(C)NC(=O)Nc1ccc2c(c1)C(=O)N([C@H](C)CO)C[C@H](C)[C@@H](CN(C)Cc1ccc3c(c1)OCO3)OCCCC[C@H](C)O2 the activity (Tm shift, normalised) was -0.249%.
In the case of COc1ccc(C(=O)COC(=O)COc2ccc(C)c(C)c2)cc1, the activity (Tm shift, normalised) is reported as 0.002%.
In the case of CCN(CC)S(=O)(=O)c1ccc(Cl)c(C(=O)NC(C)C(c2cccs2)N2CCCC2)c1 (stereo unspecified), the activity (Tm shift, normalised) is reported as 43.4% (active).
CN1CCN(C(=O)C[C@H]2CC[C@H]3[C@@H](COC[C@H](O)CN3C(=O)c3ccc(F)cc3)O2)CC1 showed an activity (Tm shift, normalised) of 0.268%.
COc1ccc(CN(C)Cc2nc3cc(OC)c(OC)cc3c(=O)[nH]2)c(OC)c1 was tested, and the activity (Tm shift, normalised) was 43.6% (active).
Molecule C[C@@H]1CN([C@@H](C)CO)C(=O)CCCn2cc(nn2)CO[C@@H]1CN(C)S(=O)(=O)c1ccccc1C#N has an activity (Tm shift, normalised) of -0.156%.
For O=C(CN1C(=O)NC2(CCCC2)C1=O)NCC1CCCO1 (stereo unspecified), the activity (Tm shift, normalised) was 43.3% (active).
With COc1ccc(S(=O)(=O)N2CC[C@@H]3[C@H](CO)Nc4ccc(C#Cc5cccc(OC)c5)cc4[C@@H]32)cc1 the activity (Tm shift, normalised) was 0.013%.
For CC(C)c1cn([C@H]2C[C@@H]3O[C@H](CO)CC[C@@H]3O[C@@H]2CCc2ccc(C#CC3CCCCC3)cc2)nn1, the activity (Tm shift, normalised) was 0.095%.
With CC(C)C(C(=O)NCc1ccco1)N(CC1CCCO1)C(=O)CNS(=O)(=O)c1ccc(F)cc1 (stereo unspecified) the activity (Tm shift, normalised) was -0.278%.
With C[C@H](CO)N1C[C@H](C)[C@@H](CN(C)CC2CCCCC2)Oc2ccc(NC(=O)Cn3cnnn3)cc2CC1=O the activity (Tm shift, normalised) was -0.448%.
In the case of COc1ccc(S(=O)(=O)Nc2ccc3c(c2)CC(=O)N([C@H](C)CO)C[C@H](C)[C@@H](CN(C)C(=O)NC(C)C)O3)cc1, the activity (Tm shift, normalised) is reported as -0.229%.
Molecule COC(=O)c1cc(OCC(=O)NC2CCCc3ccccc32)cc(C(=O)OC)c1 (stereo unspecified) has an activity (Tm shift, normalised) of 0.172%.
Molecule C[C@H]1CN([C@@H](C)CO)C(=O)Cc2cc(NC(=O)Cn3cnnn3)ccc2O[C@H]1CN(C)Cc1ccc(C(=O)O)cc1 has an activity (Tm shift, normalised) of -0.049%.
With COc1cccc(-c2ccc(CC[C@H]3O[C@H]4CC[C@@H](CO)O[C@H]4C[C@@H]3NS(C)(=O)=O)cc2)c1 the activity (Tm shift, normalised) was -0.835%.
CCCCN(C(=O)c1nn(C)c(=O)c2ccccc12)c1c(N)n(CCC)c(=O)[nH]c1=O gave an activity (Tm shift, normalised) of 0.011%.
Work on C[C@@H]1CN([C@@H](C)CO)C(=O)c2cc(NC(=O)Nc3ccc4c(c3)OCO4)ccc2O[C@@H](C)CCCCO[C@@H]1CN(C)S(=O)(=O)c1cccs1 yielded an activity (Tm shift, normalised) of 0.586%.
COc1ccc(CNC(=O)C2CCCC2)cc1 was tested, and the activity (Tm shift, normalised) was -0.099%.
For O=c1cnnc(Nc2ccccc2F)[nH]1, the activity (Tm shift, normalised) was 43.4% (active).
COc1ccccc1-c1ccc2c(c1)O[C@H](CN(C)C(=O)c1cccnc1)[C@H](C)CN([C@@H](C)CO)S2(=O)=O gave an activity (Tm shift, normalised) of -0.096%.
With O=C(CSCc1ccc([N+](=O)[O-])cc1)Nc1cccc(C(=O)Nc2ccccc2C(=O)O)c1 the activity (Tm shift, normalised) was -0.059%.
CCCOc1ccc(NC(=O)CC2C(=O)N(C)C(=S)N2Cc2ccc3c(c2)OCO3)cc1 (stereo unspecified) was tested, and the activity (Tm shift, normalised) was 2.52% (active).
For CCCNC(=O)N1CC(=O)N2[C@H](CO)[C@H](c3ccc(C#Cc4cccc(OC)c4)cc3)[C@H]2C1, the activity (Tm shift, normalised) was 0.3%.
CC1(C)CC(=O)C(CC(=O)N2CCC(Cc3ccccc3)CC2)C(=O)C1 was tested, and the activity (Tm shift, normalised) was 41.9%.
Work on O=C(N[C@@H]1CC[C@@H](CCNS(=O)(=O)c2ccccc2Cl)O[C@@H]1CO)c1ccccc1 yielded an activity (Tm shift, normalised) of -0.098%.
For Cc1ccn2c(-c3csc(Nc4ccc(C(=O)O)cc4)n3)c(C)nc2c1, the activity (Tm shift, normalised) was -0.135%.

From PubChem BioAssay AID651658 (Broad Institute, 2012)
